# Assay results published in PubChem BioAssay AID1159580 (chemical genetic matrix, 2015).
# Out of some 5,500 compounds screened, about 2,000 (36%) were called active. About 18% were inconclusive and are not listed. Some of the results follow. Unmarked numbers belong to inactive results. Cut-off read from the data, not from the text of the source: active = normalized growth mostly below about 0.91 (no sharp cut-off); inconclusive = no clear call, values can overlap the other calls; inactive = mostly above about 0.92.
# Test: chemical genetic growth profiling, strain panel (AID 1159580);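 note: tested at 20 µM; growth read once vehicle control cultures reached saturation at 30 °C; 1 = growth at the plate median or of vehicle wells; lower values mean less growth of the strain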
# Conditions: growth OD
compound,measurement,setting,value
O=C1C=CC2=C3c4cc(O)c(O)cc4CC3(O)COC2=C1O (centres undefined),normalized growth,"S. cerevisiae deletion strains, locus YJR043C, strain POL32, hits give low values",0.868
same,normalized growth,"S. cerevisiae deletion strains, locus YJR066W, strain TOR1, hits give low values",0.953
same,normalized growth,"S. cerevisiae deletion strains, locus YJR075W, strain HOC1, hits give low values",0.981
same,normalized growth,"S. cerevisiae deletion strains, locus YKL009W, strain mrt4, hits give low values",1.16 [resistant] (active)
same,normalized growth,"S. cerevisiae deletion strains, locus YKL068W, hits give low values",1.02
same,normalized growth,"S. cerevisiae deletion strains, locus YKL085W, strain MDH1 (second series), hits give low values",1.02
same,normalized growth,"S. cerevisiae deletion strains, locus YKL085W, strain MDH1, hits give low values",1.02
same,normalized growth,"S. cerevisiae deletion strains, locus YKL160W, strain elf1, hits give low values",1.01
same,normalized growth,"S. cerevisiae deletion strains, locus YKL190W, strain CNB1, hits give low values",0.908 (active)
same,normalized growth,"S. cerevisiae deletion strains, locus YKR001C, strain vps1, hits give low values",1.06
same,normalized growth,"S. cerevisiae deletion strains, locus YKR026C, strain gcn3, hits give low values",1.05
same,normalized growth,"S. cerevisiae deletion strains, locus YKR091W, strain srl3, hits give low values",1.04
same,normalized growth,"S. cerevisiae deletion strains, locus YLL001W, strain dnm1, hits give low values",1
same,normalized growth,"S. cerevisiae deletion strains, locus YLL026W, hits give low values",1.02
same,normalized growth,"S. cerevisiae deletion strains, locus YLL041C, strain sdh2, hits give low values",1.02
same,normalized growth,"S. cerevisiae deletion strains, locus YLR027C, strain aat2, hits give low values",1.01
same,normalized growth,"S. cerevisiae deletion strains, locus YLR039C, strain RIC1, hits give low values",0.848
same,normalized growth,"S. cerevisiae deletion strains, locus YLR058C, strain SHM2, hits give low values",0.92
same,normalized growth,"S. cerevisiae deletion strains, locus YLR102C, strain apc9, hits give low values",1.03
same,normalized growth,"S. cerevisiae deletion strains, locus YLR113W, strain HOG1, hits give low values",1.06
same,normalized growth,"S. cerevisiae deletion strains, locus YLR221C, strain rsa3, hits give low values",0.992
same,normalized growth,"S. cerevisiae deletion strains, locus YLR258W, strain gsy2, hits give low values",0.996
same,normalized growth,"S. cerevisiae deletion strains, locus YLR262C, strain YPT6 (second series), hits give low values",0.875
same,normalized growth,"S. cerevisiae deletion strains, locus YLR262C, strain YPT6, hits give low values",0.931
same,normalized growth,"S. cerevisiae deletion strains, locus YLR268W, strain sec22, hits give low values",1.01
same,normalized growth,"S. cerevisiae deletion strains, locus YLR320W, strain mms22, hits give low values",1.04
same,normalized growth,"S. cerevisiae deletion strains, locus YLR330W, strain CHS5, hits give low values",1.01
same,normalized growth,"S. cerevisiae deletion strains, locus YLR342W, strain FKS1 (second series), hits give low values",0.86
same,normalized growth,"S. cerevisiae deletion strains, locus YLR342W, strain FKS1, hits give low values",0.994
same,normalized growth,"S. cerevisiae deletion strains, locus YLR357W, strain rsc2, hits give low values",0.88
same,normalized growth,"S. cerevisiae deletion strains, locus YLR370C, strain arc18, hits give low values",0.977
same,normalized growth,"S. cerevisiae deletion strains, locus YLR371W, strain rom2, hits give low values",0.96
same,normalized growth,"S. cerevisiae deletion strains, locus YLR384C, strain iki3, hits give low values",1.02
same,normalized growth,"S. cerevisiae deletion strains, locus YLR418C, strain cdc73, hits give low values",0.954
same,normalized growth,"S. cerevisiae deletion strains, locus YML016C, strain PPZ1, hits give low values",0.938
same,normalized growth,"S. cerevisiae deletion strains, locus YML032C, strain rad52, hits give low values",1.05
same,normalized growth,"S. cerevisiae deletion strains, locus YML120C, strain ndi1, hits give low values",1.02
same,normalized growth,"S. cerevisiae deletion strains, locus YML124C, strain tub3, hits give low values",1.03
same,normalized growth,"S. cerevisiae deletion strains, locus YMR058W, strain fet3, hits give low values",0.611 (active)
same,normalized growth,"S. cerevisiae deletion strains, locus YMR078C, strain ctf18, hits give low values",1.05
same,normalized growth,"S. cerevisiae deletion strains, locus YMR125W, strain sto1, hits give low values",1.11
same,normalized growth,"S. cerevisiae deletion strains, locus YMR129W, hits give low values",1.03
same,normalized growth,"S. cerevisiae deletion strains, locus YMR205C, strain PFK2, hits give low values",1.05
same,normalized growth,"S. cerevisiae deletion strains, locus YMR223W, strain ubp8, hits give low values",1.01
same,normalized growth,"S. cerevisiae deletion strains, locus YMR263W, strain SAP30, hits give low values",0.965
same,normalized growth,"S. cerevisiae deletion strains, locus YMR307W, strain GAS1, hits give low values",0.815
same,normalized growth,"S. cerevisiae deletion strains, locus YNL067W, strain RPL9B, hits give low values",0.956
same,normalized growth,"S. cerevisiae deletion strains, locus YNL071W, strain lat1, hits give low values",1.04
same,normalized growth,"S. cerevisiae deletion strains, locus YNL128W, strain TEP1, hits give low values",0.845 (active)
same,normalized growth,"S. cerevisiae deletion strains, locus YNL183C, strain NPR1, hits give low values",0.983
same,normalized growth,"S. cerevisiae deletion strains, locus YNL209W, strain ssb2, hits give low values",0.831 (active)
same,normalized growth,"S. cerevisiae deletion strains, locus YNL233W, strain BNI4, hits give low values",0.97
same,normalized growth,"S. cerevisiae deletion strains, locus YNL248C, strain rpa49, hits give low values",1.03
same,normalized growth,"S. cerevisiae deletion strains, locus YNL250W, strain rad50, hits give low values",1
same,normalized growth,"S. cerevisiae deletion strains, locus YNL271C, strain bni1, hits give low values",1.01
same,normalized growth,"S. cerevisiae deletion strains, locus YNL298W, strain CLA4, hits give low values",1.01
same,normalized growth,"S. cerevisiae deletion strains, locus YNL307C, strain MCK1, hits give low values",1.02
same,normalized growth,"S. cerevisiae deletion strains, locus YNL322C, strain KRE1 (second series), hits give low values",1.05
same,normalized growth,"S. cerevisiae deletion strains, locus YNR049C, strain mso1, hits give low values",1.05
same,normalized growth,"S. cerevisiae deletion strains, locus YNR052C, strain pop2, hits give low values",1.01
same,normalized growth,"S. cerevisiae deletion strains, locus YOL012C, strain htz1",0.462
same,normalized growth,"S. cerevisiae deletion strains, locus YOL147C, strain pex11, hits give low values",1.03
same,normalized growth,"S. cerevisiae deletion strains, locus YOR001W, strain rrp6, hits give low values",1.01
same,normalized growth,"S. cerevisiae deletion strains, locus YOR061W, strain CKA2, hits give low values",0.977
same,normalized growth,"S. cerevisiae deletion strains, locus YOR069W, strain VPS5, hits give low values",0.992
same,normalized growth,"S. cerevisiae deletion strains, locus YOR070C, strain gyp1, hits give low values",0.969
same,normalized growth,"S. cerevisiae deletion strains, locus YOR080W, strain dia2, hits give low values",1.04
same,normalized growth,"S. cerevisiae deletion strains, locus YOR083W, strain WHI5, hits give low values",0.965
same,normalized growth,"S. cerevisiae deletion strains, locus YOR106W, strain vam3, hits give low values",0.811 (active)
same,normalized growth,"S. cerevisiae deletion strains, locus YOR136W, strain idh2, hits give low values",1.05
same,normalized growth,"S. cerevisiae deletion strains, locus YOR144C, strain elg1, hits give low values",1.03
same,normalized growth,"S. cerevisiae deletion strains, locus YOR184W, strain ser1, hits give low values",1.04
same,normalized growth,"S. cerevisiae deletion strains, locus YOR231W, strain MKK1, hits give low values",1.02
same,normalized growth,"S. cerevisiae deletion strains, locus YOR265W, strain rbl2, hits give low values",1.02
same,normalized growth,"S. cerevisiae deletion strains, locus YOR270C, strain vph1, hits give low values",0.956
same,normalized growth,"S. cerevisiae deletion strains, locus YOR290C, strain snf2, hits give low values",0.985
same,normalized growth,"S. cerevisiae deletion strains, locus YOR316C, strain cot1, hits give low values",1.04
same,normalized growth,"S. cerevisiae deletion strains, locus YPL051W, strain arl3, hits give low values",0.884 (active)
same,normalized growth,"S. cerevisiae deletion strains, locus YPL078C, strain atp4, hits give low values",1.01
same,normalized growth,"S. cerevisiae deletion strains, locus YPL106C, strain sse1, hits give low values",0.99
same,normalized growth,"S. cerevisiae deletion strains, locus YPL240C, strain hsp82, hits give low values",1.03
same,normalized growth,"S. cerevisiae deletion strains, locus YPL241C, strain CIN2, hits give low values",0.994
same,normalized growth,"S. cerevisiae deletion strains, locus YPL256C, strain CLN2, hits give low values",1.05
same,normalized growth,"S. cerevisiae deletion strains, locus YPR119W, strain clb2, hits give low values",1.02
same,normalized growth,"S. cerevisiae deletion strains, locus YPR141C, strain kar3, hits give low values",1.01
same,normalized growth,"S. cerevisiae deletion strains, locus YPR163C, strain tif3, hits give low values",1.02
same,normalized growth,"S. cerevisiae deletion strains, locus YPR167C, strain met16, hits give low values",1.04
same,normalized growth,"S. cerevisiae deletion strains, strain wtn01, hits give low values",1.03
same,normalized growth,"S. cerevisiae strains, strain wild type, hits give low values",0.814 (active)
